Source: PubChem (NMMLSC)
RGS8-Gao reg = modulates binding of RGS8 to human Galphao; 220,000 tested, 0.34% active; multiplexed bead flow cytometry; actives lie on both sides; P09471; AID 1423; response (percent of control binding), % at 10 µM; in the data active = response below about 60% or above about 140%; inactive = in between;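 also: Galphao activated as the GDP aluminium fluoride complex binding bead-coupled RGS8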
Target sequence (P09471 whole entry, looked up): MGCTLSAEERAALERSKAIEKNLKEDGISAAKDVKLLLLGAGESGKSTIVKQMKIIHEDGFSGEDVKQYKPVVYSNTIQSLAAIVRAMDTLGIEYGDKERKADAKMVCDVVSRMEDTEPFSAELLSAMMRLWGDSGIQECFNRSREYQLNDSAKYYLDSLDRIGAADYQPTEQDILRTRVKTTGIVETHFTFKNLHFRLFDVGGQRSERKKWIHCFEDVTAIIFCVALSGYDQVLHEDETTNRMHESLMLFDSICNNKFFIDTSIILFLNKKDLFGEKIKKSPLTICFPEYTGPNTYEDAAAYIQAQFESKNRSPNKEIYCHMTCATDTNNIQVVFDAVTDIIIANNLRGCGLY
RGS7-Gao reg = modulates binding of RGS7 to human Galphao | P09471 | 220,000 tested, 0.35% active | Multiplexed bead flow cytometry; actives lie on both sides | binding response (% of control), % at 10 µM; in the data active = binding response below about 49% or above about 150%; inconclusive = no clear call, values can overlap the other calls; inactive = in between;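 also: fluorescent Galphao held in activated GDP-AlF4 state binding bead-coupled RGS7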
RGS16-Gao = RGS16-Galphao interaction regulator (human); binding response (% of control), % at 10 µM; AID 1441; 220,000 tested, 0.38% active; bead-based flow cytometry RGS16-Galphao binding, fluorescence; actives lie on both sides; O15492+P09471;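 also: Galphao activated by GDP with aluminum fluoride before binding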
GSH fluor = compound fluoresces at 488/530 nm on GSH beads; GSH beads flow cytometry, compound fluorescence 488/530 nm; stronger effect = higher value; fluorescence (KMESF) at 10 µM; 190,000 tested, 0.25% active; AID 1776; in the data active = fluorescence above about 89;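 also: glutathione beads carrying GST-tagged Bcl family fusion proteins plus one bare bead set; values are compound well signal with DMSO vehicle wells as background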
RGS4-Gao reg = modulates binding of RGS4 to human Galphao; P09471; Multiplexed bead flow cytometry; actives lie on both sides; binding response (% of control), % at 10 µM; 220,000 tested, 0.33% active; AID 1415; in the data active = binding response below about 49% or above about 150%; inactive = in between;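 also: fluorescent Galphao activated with aluminum fluoride binding bead-coupled RGS4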
Avidin fluor = avidin bead compound fluorescence profile | Avidin beads, compound fluorescence 488/530 nm, flow cytometry; stronger effect = higher value | fluorescence (KMESF) at 10 µM | 220,000 tested, 0.38% active | AID 1775; in the data active = fluorescence above about 47
RGS4-Gao HTS = regulators of human RGS4-Galphao interaction. shares compounds with RGS16-Gao. multiplexed bead flow cytometry, RGS–Galpha-o binding. RGS4–Galpha-o binding response, % at 10 µM. 1,600 tested, 99% active. AID 1504;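 also: fluorescently labeled Galpha-o bound to GDP with aluminium fluoride binding biotinylated RGS beads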
Target sequence (P09471 whole entry, looked up): as above
Target sequence (P49798 whole entry, looked up): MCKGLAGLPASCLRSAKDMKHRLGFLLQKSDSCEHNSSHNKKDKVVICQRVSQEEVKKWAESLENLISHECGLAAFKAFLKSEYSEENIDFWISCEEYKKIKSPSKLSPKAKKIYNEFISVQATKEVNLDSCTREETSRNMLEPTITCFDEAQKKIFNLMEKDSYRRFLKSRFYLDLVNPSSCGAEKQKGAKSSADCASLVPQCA
Avidin counter = counter-screen: compounds disrupting biotin binding to avidin beads; shares compounds with RGS16-Gao; streptavidin beads, fluorescein-biotin binding, flow cytometry; inhibition, % at 10 µM; 1,700 tested, under 10 active; AID 1783;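 active = inhibition above 50%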;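 also: median green fluorescence of gated singlet beads compared with DMSO control wells; 0% = DMSO wells and 100% = complete loss of bead fluorescence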
RGS8-Gao single = confirmation of regulators of human RGS8-Galphao interaction; 1,700 tested, 3% active; bead-based flow cytometry RGS8-Galphao binding, fluorescence; actives lie on both sides; AID 1836; binding response (% of control), % at 10 µM; shares compounds with RGS16-Gao; in the data active = binding response below about 72% or above about 130%; inactive = in between;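 also: Galphao activated as GDP AlF4 complex before binding bead RGS8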
RGS7-Gao confirm = confirmation of regulators of human RGS7-Galphao interaction | response (percent of control binding), % at 10 µM | shares compounds with RGS16-Gao | bead-based flow cytometry RGS7-Galphao binding; actives lie on both sides | AID 1837 | 1,700 tested, 7.8% active; in the data active = response below about 75% or above about 130%; inactive = in between;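 also: fluorescent Galphao activated with GDP and aluminum fluoride binding bead-coupled RGS7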
RGS16-Gao single = confirmation of regulators of human RGS16-Galphao interaction | response (% of control binding), % at 10 µM | 1,700 tested, 4% active | bead-based flow cytometry, RGS16-Galphao binding; actives lie on both sides | shares compounds with RGS16-Gao; in the data active = response below about 74% or above about 130%; inactive = in between;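 also: Galphao activated as the GDP aluminium fluoride complex binding bead-coupled RGS16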
RGS4-Gao single = RGS4-Galphao interaction regulation, single point confirmation. shares compounds with RGS16-Gao. RGS4-Galphao binding, multiplexed bead flow cytometry; actives lie on both sides. binding response (% of control), % at 10 µM. 1,700 tested, 4% active; in the data active = binding response below about 74% or above about 130%; inactive = in between
RGS19-Gao single = confirmation of regulators of human RGS19-Galphao interaction; shares compounds with RGS16-Gao; bead-based flow cytometry RGS19-Galphao binding; actives lie on both sides; response (percent of control binding), % at 10 µM; 1,700 tested, 5% active; AID 1841; in the data active = response below about 50% or above about 160%; inactive = in between;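 also: 100% = no compound control and 0% = blank background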
* marks the source's active call; other numbers are inactive results; u = inconclusive; x = not tested or not shown; [ ] = another dose, or the depositor's remark. An excerpt weighted towards active compounds, which were near 1.2% of everything screened. Unless noted, no rule for the calls is given here.

SMILES | RGS8-Gao reg | RGS7-Gao reg | RGS16-Gao | GSH fluor | RGS4-Gao reg | Avidin fluor | RGS4-Gao HTS | Avidin counter | RGS8-Gao single | RGS7-Gao confirm | RGS16-Gao single | RGS4-Gao single | RGS19-Gao single
COc1ccc(NC(=O)C2=C(C)C(=O)OC23CCC(C)CC3)c(OC)c1 (stereo not given) | 100.3 | 102.9 | 101.6 | 12 | 100.7 | 7 | x | x | x | x | x | x | x
CCOc1ccccc1C(=O)NCCC(=O)O | 134.4 | 108.5 | 253.2 | 17 | 115.3 | 6 | x | x | x | x | x | x | x
CCOc1ccc(N2C(=O)CC(Sc3ccccc3C(=O)O)C2=O)c([N+](=O)[O-])c1 (stereo not given) | 95.4 | u | 100.6 | 15 | 101.1 | 10 | x | x | x | x | x | x | x
COc1ccc(OC(=O)Nc2ccc([N+](=O)[O-])cc2OC)cc1 | 47.9* | u | 33.5 | x | 38.5* | 1 | x | 0.3 | 103.9 | 106.4 | 106.0 | 106.7 | 108.4
Cc1ccc(/C=N/NC(=O)c2ccc3nc[nH]c3c2)o1 | 95.2 | u | 92.0 | x | 155.6*[activator] | 128* | x | 2.6 | 97.7 | 90.2 | 98.3 | 95.9 | 78.1
COc1ccc(NC(=O)c2sccc2OS(=O)(=O)N(C)C)cc1 | 97.0 | 102.0 | 101.2 | 14 | 95.4 | 9 | x | x | x | x | x | x | x
CN(C)S(=O)(=O)c1cc(NC(=O)COC(=O)Cc2ccc(Br)cc2)ccc1Cl | 56.5* | 82.6 | 12.4* | 9 | 77.8 | 2 | 77.8* | -1.5 | 98.6 | 97.8 | 98.5 | 99.8 | 103.7
Cc1ccc(CNC(=O)c2cc3c(=O)n4ccccc4nc3n(CC3CCCO3)c2=N)cc1 (stereo not given) | 101.4 | 100.7 | 100.8 | 11 | 98.2 | 35 | x | x | x | x | x | x | x
COC(=O)Nc1nn(-c2ccc(C)cc2)c(=O)c(C#N)c1C | 104.8 | 102.3 | 104.2 | 9 | 101.5 | 12 | x | x | x | x | x | x | x
CCCCN1C(=O)N(C)C2NC(=O)NC21 (stereo not given) | 98.4 | 98.1 | 101.8 | 14 | 99.8 | 10 | x | x | x | x | x | x | x
Cc1n[nH]c(=O)nc1NCc1ccccc1Cl | 99.1 | 99.0 | 95.4 | 16 | 96.6 | 10 | x | x | x | x | x | x | x
COc1ccc(CNC(=O)CN(CC2CCCO2)C(=O)CNS(=O)(=O)c2ccccc2)cc1 (stereo not given) | 85.8 | 208.6*[activator] | 121.7 | 4 | 128.6 | 171* | 128.6* | 1.6 | 102.2 | 99.8 | 100.3 | 101.2 | 85.6
Cc1sc2cc3c(c(C(=O)c4ccccc4)[n+]2c1C)-c1cccc2cccc-3c12 | 99.5 | 109.8 | 100.0 | 8 | 107.8 | 5 | x | x | x | x | x | x | x
CCc1c(O)nc(SCC(=O)c2ccccc2)n(-c2ccccc2)c1=O | 97.2 | u | 91.4 | x | 95.4 | 7 | x | x | x | x | x | x | x
Cc1ccc(-c2nc3cccnc3s2)cc1NS(=O)(=O)c1ccc2c(c1)CCCC2 | 46.4* | 32.5* | 28.9 | 16 | 27.8* | 2 | x | 0.1 | 104.4 | 102.4 | 103.0 | 104.3 | 107.5
COc1ccc(OCC(=O)Nc2ccccc2OC)cc1 | 153.1*[activator] | 110.6 | 422.1 | 5 | 116.3 | 5 | 116.3* | -1.2 | 110.2 | 117.4 | 110.4 | 111.0 | 104.6
O=C1CN(C(=O)c2ccccc2F)c2ccccc2N1 | 99.1 | 101.3 | 102.8 | 20 | 99.8 | 23 | x | x | x | x | x | x | x
Cc1ccc(S(=O)(=O)C(F)(F)F)cc1NC(=O)c1cccnc1 | 122.5 | 108.3 | 180.6*[activator] | 21 | 107.7 | 30 | 107.7* | -1.6 | 100.9 | 100.5 | 99.9 | 103.5 | 98.0
CC(NC(=O)Cc1ccc(-c2ccccc2)cc1)c1ccccc1 (stereo not given) | 106.0 | 263.1*[activator] | 222.3 | 24 | 152.4*[activator] | 358* | x | -1.7 | 95.9 | 123.0 | 93.5 | 98.5 | 99.9
Cc1ccc2cc(CCNS(=O)(=O)c3ccc(F)cc3)c(=O)[nH]c2c1 | 97.6 | 94.7 | 99.3 | 23 | 96.2 | 7 | x | x | x | x | x | x | x
CCOC(=O)c1cccc(-n2c(-c3ccc(OC)cc3)nc3nc4ccccc4nc32)c1 | 97.8 | 179.5*[activator] | 100.6 | 15 | 107.8 | 124* | 107.8* | 0.1 | 95.5 | 103.5 | 100.0 | 100.5 | 90.3
Cc1nc(Cl)c(Cl)n1CCOc1ccccc1 | 6.8* | u | -7.5* | x | -14.4* | -2 | x | 1.0 | 101.4 | 107.9 | 103.3 | 104.6 | 101.3
CSc1ccc(S(=O)(=O)N(CC(=O)NN=C2CCN(C)CC2)c2ccc(C)cc2)cc1 | 99.2 | 174.0*[activator] | 100.9 | 11 | 111.8 | 63* | 111.8* | 0.8 | 101.8 | 125.2*[activator] | 112.7 | 111.5 | 195.5*[activator]
CC(=O)Nc1ccccc1-c1nc2ccc(C(=O)N3CCN(c4cc(C)ccc4C)CC3)cc2[nH]c1=O | 101.8 | 168.5*[activator] | 110.2 | 29 | 110.7 | 78* | 110.7* | 9.5 | 98.8 | 73.5* | 86.2 | 84.0 | 58.7
Cc1nnc(SCc2cccc3ccccc23)s1 | 101.4 | u | 100.5 | x | 104.0 | 4 | x | x | x | x | x | x | x
Cc1cc(-c2csc(N)n2)c(C)n1-c1ccc(Cl)c(Cl)c1 | 102.1 | 105.6 | 80.5 | 9 | 98.6 | 6 | x | x | x | x | x | x | x
CC(=O)C1=C(O)C(=O)N(Cc2ccccc2)C1c1cccs1 (stereo not given) | 101.4 | 202.2*[activator] | 105.8 | 68 | 119.3 | 171* | 119.3* | -1.2 | 99.2 | 93.8 | 98.5 | 99.1 | 100.0
CC1Cc2cc(/C(O)=C3/C(=O)C(=O)N(CC4CCCO4)C3c3ccco3)ccc2O1 (stereo not given) | 100.7 | 186.4*[activator] | 107.2 | 24 | 115.4 | 110* | 115.4* | -0.9 | 102.5 | 90.6 | 102.1 | 98.2 | 113.9
C=CCn1c(C(CCCC)CC(C)O)n[nH]c1=S (stereo not given) | 67.4 | 85.0 | -9.0* | 9 | 84.3 | 5 | 84.3* | 0.1 | 91.5 | 88.5 | 87.2 | 89.7 | 55.4
COc1ccc(/C=N/NC(=O)c2ccc(N(C)S(=O)(=O)c3ccccc3)cc2)cc1OC | 97.1 | 100.6 | 98.5 | 18 | 95.9 | 7 | x | x | x | x | x | x | x
